# Test results: the supplement of paper PMC4466140
# B1: unnamed (peptide)
# chain: LFMKGTPEFPKSGFS
# Columns and labels:
# Assay in all cases: SPOT peptide array binding signal intensity (averaged, normalized) (arbitrary units (background-subtracted, floor 0; scale differs between SH3 domains)); higher = stronger binding of the SH3 domain to the peptide
# AgAbp1 = target: AgAbp1
# Procedure, shortened: (§1)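 GST-fused SH3 domains, from four yeast species, were produced in E. coli BL21(DE3) and captured on glutathione Sepharose. Membranes of cellulose carrying synthetic 15-mer peptides, in which cysteines had been replaced by serines, were exposed to each domain at 10 μg/ml overnight at 4°C in TBS-based blocking buffer. After anti-GST antibody, an HRP anti-mouse secondary and luminol, spots were imaged and quantified using Genespotter. Binding signal is normalized and background-subtracted spot intensity, averaged over replicates, in arbitrary units that differ between domains.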
# AgBbc1 = target: AgBbc1
# Procedure, shortened: as §1
# AgBem1-D1 = target: AgBem1-D1
# Procedure, shortened: as §1
# AgBzz1-D1 = target: AgBzz1-D1
# Procedure, shortened: as §1
# AgBzz1-D2 = target: AgBzz1-D2
# Procedure, shortened: as §1
# AgCyk3 = target: AgCyk3
# Procedure, shortened: as §1
# AgFus1 = target: AgFus1
# Procedure, shortened: as §1
# AgHof1 = target: AgHof1
# Procedure, shortened: as §1
# AgHse1 = target: AgHse1
# Procedure, shortened: as §1
# AgLsb1 = target: AgLsb1
# Procedure, shortened: as §1
# AgLsb4 = target: AgLsb4
# Procedure, shortened: as §1
# AgMyo5 = target: AgMyo5
# Procedure, shortened: as §1
# AgNbp2 = target: AgNbp2
# Procedure, shortened: as §1
# AgRvs167 = target: AgRvs167
# Procedure, shortened: as §1
# AgSho1 = target: AgSho1
# Procedure, shortened: as §1
# AgSla1-D1-D2 = target: AgSla1-D1-D2
# Procedure, shortened: as §1
# AgSla1-D3 = target: AgSla1-D3
# Procedure, shortened: as §1
# CaAbp1-D1 = target: CaAbp1-D1
# Procedure, shortened: as §1
# CaAbp1-D2 = target: CaAbp1-D2
# Procedure, shortened: as §1
# CaBbc1 = target: CaBbc1
# Procedure, shortened: as §1
# CaBem1-D1 = target: CaBem1-D1
# Procedure, shortened: as §1
# CaBzz1-D1 = target: CaBzz1-D1
# Procedure, shortened: as §1
# CaBzz1-D2 = target: CaBzz1-D2
# Procedure, shortened: as §1
# CaCyk3 = target: CaCyk3
# Procedure, shortened: as §1
# CaFus1 = target: CaFus1
# Procedure, shortened: as §1
# CaHof1 = target: CaHof1
# Procedure, shortened: as §1
# CaHse1 = target: CaHse1
# Procedure, shortened: as §1
# CaLsb1 = target: CaLsb1
# Procedure, shortened: as §1
# CaLsb4 = target: CaLsb4
# Procedure, shortened: as §1
# CaMyo5 = target: CaMyo5
# Procedure, shortened: as §1
# CaNbp2 = target: CaNbp2
# Procedure, shortened: as §1
# CaRvs167 = target: CaRvs167
# Procedure, shortened: as §1
# CaRvs167-3 = target: CaRvs167-3
# Procedure, shortened: as §1
# CaSho1 = target: CaSho1
# Procedure, shortened: as §1
# CaSla1-D1-D2 = target: CaSla1-D1-D2
# Procedure, shortened: as §1
# CaSla1-D3 = target: CaSla1-D3
# Procedure, shortened: as §1
# ScAbp1 = target: ScAbp1
# Procedure, shortened: as §1
# ScBbc1 = target: ScBbc1
# Procedure, shortened: as §1
# ScBem1-D1 = target: ScBem1-D1
# Procedure, shortened: as §1
# ScBzz1-D1 = target: ScBzz1-D1
# Procedure, shortened: as §1
# ScBzz1-D2 = target: ScBzz1-D2
# Procedure, shortened: as §1
# ScCyk3 = target: ScCyk3
# Procedure, shortened: as §1
# ScFus1 = target: ScFus1
# Procedure, shortened: as §1
# ScHof1 = target: ScHof1
# Procedure, shortened: as §1
# ScHse1 = target: ScHse1
# Procedure, shortened: as §1
# ScLsb1 = target: ScLsb1
# Procedure, shortened: as §1
# ScLsb2 = target: ScLsb2
# Procedure, shortened: as §1
# ScLsb3 = target: ScLsb3
# Procedure, shortened: as §1
# ScLsb4 = target: ScLsb4
# Procedure, shortened: as §1
# ScMyo3 = target: ScMyo3
# Procedure, shortened: as §1
# ScMyo5 = target: ScMyo5
# Procedure, shortened: as §1
# ScNbp2 = target: ScNbp2
# Procedure, shortened: as §1
# ScPex13 = target: ScPex13
# Procedure, shortened: as §1
# ScRvs167 = target: ScRvs167
# Procedure, shortened: as §1
# ScSho1 = target: ScSho1
# Procedure, shortened: as §1
# ScSla1-D1-D2 = target: ScSla1-D1-D2
# Procedure, shortened: as §1
# ScSla1-D3 = target: ScSla1-D3
# Procedure, shortened: as §1
# SpAbp1-D1 = target: SpAbp1-D1
# Procedure, shortened: as §1
# SpBbc1 = target: SpBbc1
# Procedure, shortened: as §1
# SpBzz1-D1 = target: SpBzz1-D1
# Procedure, shortened: as §1
# SpBzz1-D2 = target: SpBzz1-D2
# Procedure, shortened: as §1
# SpCyk3 = target: SpCyk3
# Procedure, shortened: as §1
# SpHof1 = target: SpHof1
# Procedure, shortened: as §1
# SpHof1-2 = target: SpHof1-2
# Procedure, shortened: as §1
# SpHof1-3 = target: SpHof1-3
# Procedure, shortened: as §1
# SpHse1 = target: SpHse1
# Procedure, shortened: as §1
# SpLsb1 = target: SpLsb1
# Procedure, shortened: as §1
# SpLsb4 = target: SpLsb4
# Procedure, shortened: as §1
# SpMyo1 = target: SpMyo1
# Procedure, shortened: as §1
# SpNbp2 = target: SpNbp2
# Procedure, shortened: as §1
# SpPex13 = target: SpPex13
# Procedure, shortened: as §1
# SpRvs167 = target: SpRvs167
# Procedure, shortened: as §1
# SpSla1-D1-D2 = target: SpSla1-D1-D2
# Procedure, shortened: as §1
# SpSla1-D3 = target: SpSla1-D3
# Procedure, shortened: as §1
binder,measurement,setting,value
B1,SPOT peptide array binding signal intensity,AgAbp1,≤ 0
same,SPOT peptide array binding signal intensity,AgBbc1,12.5
same,SPOT peptide array binding signal intensity,AgBem1-D1,224
same,SPOT peptide array binding signal intensity,AgBzz1-D1,8.5
same,SPOT peptide array binding signal intensity,AgBzz1-D2,7
same,SPOT peptide array binding signal intensity,AgCyk3,≤ 0
same,SPOT peptide array binding signal intensity,AgFus1,479
same,SPOT peptide array binding signal intensity,AgHof1,7
same,SPOT peptide array binding signal intensity,AgHse1,104
same,SPOT peptide array binding signal intensity,AgLsb1,≤ 0
same,SPOT peptide array binding signal intensity,AgLsb4,5
same,SPOT peptide array binding signal intensity,AgMyo5,5
same,SPOT peptide array binding signal intensity,AgNbp2,208
same,SPOT peptide array binding signal intensity,AgRvs167,0.667
same,SPOT peptide array binding signal intensity,AgSho1,248
same,SPOT peptide array binding signal intensity,AgSla1-D1-D2,4
same,SPOT peptide array binding signal intensity,AgSla1-D3,5
same,SPOT peptide array binding signal intensity,CaAbp1-D1,291
same,SPOT peptide array binding signal intensity,CaAbp1-D2,224
same,SPOT peptide array binding signal intensity,CaBbc1,40.5
same,SPOT peptide array binding signal intensity,CaBem1-D1,272
same,SPOT peptide array binding signal intensity,CaBzz1-D1,182
same,SPOT peptide array binding signal intensity,CaBzz1-D2,58.8
same,SPOT peptide array binding signal intensity,CaCyk3,7.5
same,SPOT peptide array binding signal intensity,CaFus1,914
same,SPOT peptide array binding signal intensity,CaHof1,≤ 0
same,SPOT peptide array binding signal intensity,CaHse1,113
same,SPOT peptide array binding signal intensity,CaLsb1,3.5
same,SPOT peptide array binding signal intensity,CaLsb4,196
same,SPOT peptide array binding signal intensity,CaMyo5,40.2
same,SPOT peptide array binding signal intensity,CaNbp2,611
same,SPOT peptide array binding signal intensity,CaRvs167,75
same,SPOT peptide array binding signal intensity,CaRvs167-3,1.5
same,SPOT peptide array binding signal intensity,CaSho1,1200
same,SPOT peptide array binding signal intensity,CaSla1-D1-D2,90
same,SPOT peptide array binding signal intensity,CaSla1-D3,289
same,SPOT peptide array binding signal intensity,ScAbp1,6.5
same,SPOT peptide array binding signal intensity,ScBbc1,≤ 0
same,SPOT peptide array binding signal intensity,ScBem1-D1,16
same,SPOT peptide array binding signal intensity,ScBzz1-D1,20.5
same,SPOT peptide array binding signal intensity,ScBzz1-D2,11.5
same,SPOT peptide array binding signal intensity,ScCyk3,1
same,SPOT peptide array binding signal intensity,ScFus1,738
same,SPOT peptide array binding signal intensity,ScHof1,≤ 0
same,SPOT peptide array binding signal intensity,ScHse1,17.5
same,SPOT peptide array binding signal intensity,ScLsb1,19
same,SPOT peptide array binding signal intensity,ScLsb2,≤ 0
same,SPOT peptide array binding signal intensity,ScLsb3,197
same,SPOT peptide array binding signal intensity,ScLsb4,92.5
same,SPOT peptide array binding signal intensity,ScMyo3,21
same,SPOT peptide array binding signal intensity,ScMyo5,2
same,SPOT peptide array binding signal intensity,ScNbp2,212
same,SPOT peptide array binding signal intensity,ScPex13,394
same,SPOT peptide array binding signal intensity,ScRvs167,32
same,SPOT peptide array binding signal intensity,ScSho1,658
same,SPOT peptide array binding signal intensity,ScSla1-D1-D2,176
same,SPOT peptide array binding signal intensity,ScSla1-D3,490
same,SPOT peptide array binding signal intensity,SpAbp1-D1,52.5
same,SPOT peptide array binding signal intensity,SpBbc1,≤ 0
same,SPOT peptide array binding signal intensity,SpBzz1-D1,140
same,SPOT peptide array binding signal intensity,SpBzz1-D2,16.5
same,SPOT peptide array binding signal intensity,SpCyk3,≤ 0
same,SPOT peptide array binding signal intensity,SpHof1,19
same,SPOT peptide array binding signal intensity,SpHof1-2,18.8
same,SPOT peptide array binding signal intensity,SpHof1-3,78
same,SPOT peptide array binding signal intensity,SpHse1,335
same,SPOT peptide array binding signal intensity,SpLsb1,≤ 0
same,SPOT peptide array binding signal intensity,SpLsb4,629
same,SPOT peptide array binding signal intensity,SpMyo1,22.8
same,SPOT peptide array binding signal intensity,SpNbp2,100
same,SPOT peptide array binding signal intensity,SpPex13,28
same,SPOT peptide array binding signal intensity,SpRvs167,30.8
same,SPOT peptide array binding signal intensity,SpSla1-D1-D2,8
same,SPOT peptide array binding signal intensity,SpSla1-D3,253
